Assay results as given in PubChem BioAssay (NCATS).
Results filed as inconclusive are left out. Activity calls are given as the source filed them. Calls come from the whole dose curve; as a rule, active = well fitted cell-killing curve with a large enough effect; inconclusive = small, poorly fitted or top-dose-only effect, or effect the other way; inactive = flat fitted curve, though single readings scatter.

Tests used:
Assay in all cases: Primary qHTS to identify gynecologic anti-cancer compounds using libraries of approved drugs and bioactive compounds (AID 1345084); note: nearly all actives have a fitted effect of over 55% in size
C33A = conditions: Gynecologic cancer cell panel viability, ATPlite luminescence, 48 h; series mostly up to 57.5 µM
How it was run: (§1)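 Cells, 1,000 per well, plated 16 h, then exposed 48 h at 37 C to compounds. Viability by ATPlite luminescence after 15 min at room temperature.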

CAOV3 = conditions: Gynecologic cancer cell panel viability, ATPlite luminescence, 48 h; series mostly up to 57.5 µM
How it was run: as §1

CASKI = conditions: Gynecologic cancer cell panel viability, ATPlite luminescence, 48 h; series mostly up to 57.5 µM
How it was run: as §1

Es-2 = conditions: Gynecologic cancer cell panel viability, ATPlite luminescence, 48 h; series mostly up to 57.5 µM
How it was run: as §1

HeLa = conditions: Gynecologic cancer cell panel viability, ATPlite luminescence, 48 h; series mostly up to 57.5 µM
How it was run: as §1

Hek293T = conditions: Gynecologic cancer cell panel viability, ATPlite luminescence, 48 h, control line for the selectivity index; series mostly up to 57.5 µM
How it was run: as §1
% is set by controls: 0 for no effect and ±100 for the full control effect.

COc1cc2c(cc1O)[C@H](c1ccc(O[C@@H]3O[C@H](CO)[C@@H](O)[C@H](O)[C@H]3O)c(OC)c1)[C@@H](CO)[C@](O)(CO)C2
inactive: Potency (C33A) | Potency (CAOV3) | Potency (CASKI) | Potency (Es-2) | Potency (HeLa) | Potency (Hek293T)

C=C(CO[C@@H]1O[C@H](CO[C@@H]2OC[C@](O)(CO)[C@H]2O)[C@@H](O)[C@H](O)[C@H]1O)C1Cc2cc(C(C)=O)ccc2O1 (some centres undefined)
inactive: Potency (C33A) | Potency (CAOV3) | Potency (CASKI) | Potency (Es-2) | Potency (HeLa) | Potency (Hek293T)

CC(C)(O[C@@H]1O[C@H](CO)[C@@H](O)[C@H](O)[C@H]1O)C(OC(=O)/C=C\c1ccc(O)cc1)C(=O)OCc1ccc(O[C@@H]2O[C@H](CO)[C@@H](O)[C@H](O)[C@H]2O)cc1 (some centres undefined)
inactive: Potency (C33A) | Potency (CAOV3) | Potency (CASKI) | Potency (Es-2) | Potency (HeLa) | Potency (Hek293T)

O=c1[nH]ccc2cc(OC3CCNCC3)ccc12
inactive: Potency (C33A) | Potency (CAOV3) | Potency (CASKI) | Potency (Es-2) | Potency (HeLa) | Potency (Hek293T)

OCC(CO[C@@H]1O[C@H](CO)[C@@H](O)[C@H](O)[C@H]1O)c1ccc2c(c1)OCO2 (some centres undefined)
inactive: Potency (C33A) | Potency (CAOV3) | Potency (CASKI) | Potency (Es-2) | Potency (HeLa) | Potency (Hek293T)

CC(C)(O)/C=C/CC(C)(O)C1C(O)CC2(C)C3CCC4C(C)(C)C(=O)CCC4(C)C3CCC12C (centres undefined)
inactive: Potency (C33A) | Potency (CAOV3) | Potency (CASKI) | Potency (Es-2) | Potency (HeLa) | Potency (Hek293T)

COC1CC(OC2CCC3(C)C(=CCC4C3C(OC(C)=O)C(OC(=O)/C=C/c3ccccc3)C3(C)C(C(C)O)CCC43O)C2)OC(C)C1OC1CC(OC)C(OC2OC(C)C(OC3OC(CO)C(O)C(O)C3O)C(OC)C2O)C(C)O1 (centres undefined)
inactive: activity change, negative = cytotoxicity (C33A) -4.62% [at 6.55 µM] | activity change, negative = cytotoxicity (CAOV3) 1.34% [at 6.55 µM] | activity change, negative = cytotoxicity (CASKI) -3.47% [at 6.55 µM] | activity change, negative = cytotoxicity (Es-2) 4.75% [at 6.55 µM] | activity change, negative = cytotoxicity (HeLa) -0.474% [at 6.55 µM] | activity change, negative = cytotoxicity (Hek293T) -0.285% [at 6.55 µM]

COc1cc(/C=C/C(=O)O[C@H]2[C@H](O)[C@@H](CO)O[C@@]2(CO)O[C@H]2O[C@H](CO)[C@@H](O)[C@H](O)[C@H]2O)ccc1O
inactive: Potency (C33A) | Potency (CAOV3) | Potency (CASKI) | Potency (Es-2) | Potency (HeLa) | Potency (Hek293T)

O=C1CC2(CCCC2)[C@H](O)C(=O)N1CCCCN1CCN(c2ncccn2)CC1
inactive: Potency (C33A) | Potency (CAOV3) | Potency (CASKI) | Potency (Es-2) | Potency (HeLa) | Potency (Hek293T)

CC1=C2C[C@H]3O[C@@]3(C)CCC3O[C@@]3(C)C[C@@]2(O)OC1=O (some centres undefined)
inactive: Potency (C33A) | Potency (CAOV3) | Potency (CASKI) | Potency (Es-2) | Potency (HeLa) | Potency (Hek293T)

Cc1[nH]nc(C(F)(F)F)c1Cc1sc2c(c1C(=O)N1C[C@](C)(O)CO1)c(=O)n(C)c(=O)n2C(C)C
inactive: Potency (C33A) | Potency (CAOV3) | Potency (CASKI) | Potency (Es-2) | Potency (HeLa) | Potency (Hek293T)

COC(=O)/C=C/C12COC(C)(C)C1C(O)C(OC(C)=O)C1(C)C2CCC2(C)C(c3ccoc3)OC(=O)C3OC321 (centres undefined)
inactive: Potency (C33A) | Potency (CAOV3) | Potency (CASKI) | Potency (Es-2) | Potency (HeLa) | Potency (Hek293T)

COC(=O)C(C)C1CCC2(C)C(=O)C=CC(C)(O)C2C1O (centres undefined)
inactive: Potency (C33A) | Potency (CAOV3) | Potency (CASKI) | Potency (Es-2) | Potency (HeLa) | Potency (Hek293T)

CC(/C=C/C1=CC2=CC(=O)C(C)(O)C(O)C2=CO1)=C\C(C)CCO (centres undefined)
inactive: Potency (C33A) | Potency (CAOV3) | Potency (CASKI) | Potency (Es-2) | Potency (HeLa) | Potency (Hek293T)

CC1CCN(C(=O)CC#N)CC1N(C)c1ncnc2[nH]ccc12 (centres undefined)
inactive: Potency (C33A) | Potency (CAOV3) | Potency (CASKI) | Potency (Es-2) | Potency (HeLa) | Potency (Hek293T)

C/C=C/c1ccc2oc(-c3ccc(O)c(OC)c3)c(C)c2c1
inactive: Potency (C33A) | Potency (CAOV3) | Potency (CASKI) | Potency (Es-2) | Potency (HeLa) | Potency (Hek293T)

COc1cc(C)c(C(=O)Oc2cc(C)c(C(=O)Oc3cc(C)c(C(=O)NC(C)C(=O)O)c(O)c3)c(O[C@@H]3O[C@H](CO)[C@@H](O)[C@H](O)[C@H]3OC(C)=O)c2)c(OC)c1 (some centres undefined)
inactive: Potency (C33A) | Potency (CAOV3) | Potency (CASKI) | Potency (Es-2) | Potency (HeLa) | Potency (Hek293T)

CCOc1ccc2nc(SCCN3CCOCC3)[nH]c2c1
inactive: Potency (C33A) | Potency (CAOV3) | Potency (CASKI) | Potency (Es-2) | Potency (HeLa) | Potency (Hek293T)

C=C1CCC2C(C)(C(=O)O)CCCC2(C)C1CC/C(=C\CO)CO (centres undefined)
inactive: Potency (C33A) | Potency (CAOV3) | Potency (CASKI) | Potency (Es-2) | Potency (HeLa) | Potency (Hek293T)
